Measurements published in PubChem BioAssay (NCI).
Compounds without any hit were thinned out: in the full panel of roughly 83,000, 20% have a hit.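 A percent growth of 40 corresponds to 60% growth inhibition; 0 means no net growth; -100 means all cells died. Active threshold: below 10.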 Activity calls are given as the source filed them.

Key:
Test in all cases: NCI-60 one-dose screen, 48 h (100 = growth as untreated, 0 = no growth, -100 = all killed)
Conditions in all cases: 10 µM unless noted
[1] = tested on: T-47D breast
[2] = tested on: BT-549 breast
[3] = tested on: MDA-MB-435 melanoma
[4] = tested on: SW-620 colon
[5] = tested on: MCF7 breast
[6] = tested on: HCT-116 colon
[7] = tested on: HCC-2998 colon
[8] = tested on: KM12 colon

Measured: growth

Cc1ccc2[nH]c3nc4cccnc4c(C)c3c2c1
active: [5] 1.4%
inactive: [1] 14.2% | [2] 68.6% | [3] 108% | [4] 91.6% | [6] 91.9% | [7] 92.7% | [8] 72.8%

CCNc1ncnc2n[nH]nc12
inactive: [1] 99.2% | [2] 94% | [3] 99.5% | [4] 95.8% | [5] 98.3% | [6] 98.8% | [7] 106% | [8] 105%

O=C(CSc1nnc(-c2cc3c([nH]c4ccccc43)c(-c3cccc(O)c3)n2)n1-c1ccccc1)c1ccccc1
inactive: [1] 53% | [2] 56% | [4] 50% | [5] 13.7% | [6] 29.7% | [7] 96% | [8] 60.1%
active: [3] -33.3%

S=c1n(CNc2ccc(Cl)nn2)nc(-c2cc(Cl)cc(Cl)c2Cl)n1/N=C/c1ccc(Cl)cc1
inactive: [1] 101% | [2] 106% | [3] 89.3% | [4] 103% | [5] 87.4% | [6] 83.8% | [7] 88.6% | [8] 97.1%

CC1CCc2cc(F)cc3c(=O)c(C(=O)O)cn1c23 (stereo unspecified)
inactive: [1] 99.7% | [2] 104% | [3] 94.8% | [4] 106% | [5] 112% | [6] 105% | [7] 105% | [8] 102%

Nc1ncnc2c1ncn2C1OC(COC(c2ccccc2)(c2ccccc2)c2ccccc2)C(O)C1O (stereo unspecified)
inactive: [1] 103% | [2] 94% | [3] 99.6% | [4] 98% | [5] 94.2% | [6] 92.4% | [7] 78.9% | [8] 99.2%

CCOC(=O)C(C)(CSSCC(C)(NC(=O)c1ccc2ccccc2c1)C(=O)OCC)NC(=O)c1ccc2ccccc2c1 (stereo unspecified)
inactive: [1] 86.6% | [2] 138% | [3] 96.3% | [4] 96.5% | [5] 92.2% | [6] 47% | [7] 119% | [8] 107%

CN1CCN(CC(=O)N(C)c2ccc(N=C(c3ccccc3)c3c(O)[nH]c4ccc(C#N)cc34)cc2)CC1
inactive: [1] 69.4% | [2] 15.1% | [3] 23.9% | [4] 16.5% | [5] 12.7% | [7] 39.8%
active: [6] 9.41% | [8] 9.43%

COc1ccc(SC2c3ccc(O)cc3Oc3nc(N)c(C#N)c(N)c32)cc1 (stereo unspecified)
inactive: [1] 85.4% | [2] 30.7% | [3] 87% | [4] 105% | [5] 90.7% | [6] 94.9% | [7] 92.7% | [8] 65.5%

COC1=C(OC)C(=O)C=CC1=O
inactive: [1] 99.5% | [2] 94.4% | [3] 116% | [4] 77.8% | [5] 94.3% | [6] 64.4% | [7] 125% | [8] 104%

CCOC(=O)c1noc2c1CCc1cn(Cc3cc(OC)cc(OC)c3)cc1-2
inactive: [1] 94.7% | [2] 91.5% | [3] 103% | [4] 103% | [5] 94.9% | [6] 92.3% | [7] 88.9% | [8] 100%

CCc1c(C)c2cc3c(c(C)c2oc1=O)OCC(=O)N3
inactive: [1] 58.6% | [2] 74.7% | [3] 74.5% | [4] 90.3% | [5] 82.1% | [6] 52.7% | [7] 90% | [8] 84.3%

COc1ccc(C2=NN(C(=O)COc3ccc(Cl)cc3)C(O)(c3cc(F)c(Cl)cc3Cl)C2)cc1 (stereo unspecified)
inactive: [1] 95.3% | [2] 115% | [3] 91.7% | [4] 100% | [5] 96.3% | [6] 86.4% | [7] 104% | [8] 89.1%

O=C(Nc1cccc([N+](=O)[O-])c1)Nc1cccc([N+](=O)[O-])c1
active: [1] 6.88%
inactive: [2] 50.5% | [3] 63.1% | [4] 45.4% | [5] 20.7% | [6] 37.3% | [7] 45.2% | [8] 27.7%

COc1ccccc1N1CCN(CCCOc2ccc(OCCCN3CCN(c4ccccc4OC)CC3)c(C(=O)c3cc(OC)c(OC)c(OC)c3)c2)CC1
inactive: [1] 104% | [2] 96.3% | [3] 122% | [4] 102% | [5] 95.1% | [6] 111% | [7] 107% | [8] 113%

O=C1/C(=C/c2cccc3cnccc23)Cc2cc(F)ccc21
inactive: [1] 42.7% | [2] 89% | [3] 101% | [4] 101% | [5] 58.9% | [6] 80.7% | [7] 106% | [8] 92.1%

C=C1C(=O)O[C@H]2[C@H]1CC/C(COC(=O)c1ccc(C#N)cc1)=C\CC[C@@]1(C)O[C@@H]21
inactive: [2] 29.7% | [3] 24% | [7] 91.1% | [8] 84.8%
active: [1] -16.2% | [4] -27.7% | [5] 0.298% | [6] -60.3%

C=C1C(=O)O[C@H]2[C@H]1CC/C(C(=O)NCCOCCOCC(=O)Nc1ccc(OC)c(C(N)=O)c1O)=C\CC[C@@]1(C)O[C@@H]21
inactive: [1] 70.6% | [2] 86.2% | [3] 104% | [4] 80.1% | [5] 83.6% | [6] 81.2% | [7] 104% | [8] 101%

COc1ccc(-n2c(-c3ccc(NC(=O)CCCl)cc3)nnc2-c2cc(OC)c(OC)c(OC)c2)cc1
inactive: [1] 25.3% | [2] 66.6% | [3] 54.9% | [4] 54.5% | [5] 23.2% | [6] 35.7% | [7] 43.2% | [8] 15.4%

Fc1ccc(/C=N/n2c(-c3cc(Cl)cc(Cl)c3Cl)nn(CNc3ccc(Cl)nn3)c2=S)cc1
inactive: [1] 86% | [2] 114% | [3] 97.9% | [4] 112% | [5] 98.9% | [6] 78.1% | [7] 107% | [8] 97.3%

COc1ccc(C(=O)NC(=O)Nc2ccc3c(c2)NC(=O)/C3=C\c2[nH]c(C)c(C(=O)O)c2C)cc1
inactive: [1] 45.3% | [2] 89% | [3] 85.2% | [4] 52.6% | [5] 75% | [6] 48.1% | [7] 97.7% | [8] 17.8%

O=C(Nc1ccc(-n2ccc3c(NC(=O)c4ccccc4)ncnc32)cc1)Nc1cccc(Cl)c1Cl
active: [3] -4.29% | [5] 2.07% | [6] -25.4%
inactive: [1] 42.8% | [2] 49.2% | [4] 11.5% | [7] 64.6% | [8] 20.7%

COc1ccc2c(c1)C(=O)/C(=C/c1ccc(OCC(=O)c3ccc(Cl)cc3)cc1)O2
inactive: [1] 72.2% | [2] 80.5% | [3] 92.8% | [4] 14.2% | [5] 104% | [6] 30.1% | [7] 21.2% | [8] 104%

COc1cc([C@@H]2c3cc4c(cc3C(OC3O[C@@H]5COC(C)O[C@H]5[C@H](O)[C@H]3O)C3COC(=O)[C@@H]32)OCO4)cc(OC)c1O (stereo partly specified)
inactive: [1] 23.9% | [2] 31.4% | [3] 50% | [4] 35.6% | [5] 22.4% | [6] 41.7% | [7] 38.7% | [8] 42.1%

OCc1cnccc1NC12CC3CC(CC(C3)C1)C2
inactive: [1] 89.4% | [2] 110% | [3] 105% | [4] 103% | [5] 101% | [6] 99.6% | [7] 105% | [8] 103%

Nc1ncnc2c1c(-c1ccc(Oc3ccccc3)cc1)nn2C[C@H]1SSC[C@H]1O
inactive: [2] 38.9% | [4] 69.2% | [7] 11.2%
active: [1] -20.6% | [3] -74.6% | [5] -53.9% | [6] -69.3% | [8] 9.93%

COc1ccc(NC(=O)COCCOCCNC[C@@H]2C(=O)O[C@H]3[C@H]2CC/C(COC(=O)OC/C2=C/CC[C@@]4(C)O[C@H]4[C@H]4OC(=O)[C@@H](CN(C)C)[C@@H]4CC2)=C\CC[C@@]2(C)O[C@@H]32)c(O)c1C(N)=O
inactive: [1] 15.8% | [2] 56.8% | [3] 49.6% | [5] 19.4% | [7] 106% | [8] 79.3%
active: [4] -6.42% | [6] -38.6%
